# According to ChEMBL document CHEMBL3988442, “University of Dundee, Small-Polar-MMV Screening Library” (2021):
# About 1,000 (1.4%) of roughly 69,000 compounds showed an effect of 50% or more. The list comes from a sample in which strong results are over-represented; it also holds similar structures and randomly drawn compounds.
# Test system: Leishmania donovani
# Assay: Leishmania intramacrophage assay
# Format: functional, organism-based
# Set-up: scale not given: in the data most compounds retested in dose-response had high values
compound,measurement,setting,value
NC(=O)c1ccc(N2CCCCC2)c(NC(=O)c2cc(F)ccc2F)c1,Percent Effect,"30.3 µM, […]",-1.673%
NC(=O)c1ccc(N2CCCCC2)c(NC(=O)c2cc(Br)ccc2F)c1,Percent Effect,"30 µM, 30.03 µM",59.99%
NC(=O)c1ccc(N2CCCCC2)c(NC(=O)c2cc(Br)ccc2Cl)c1,Percent Effect,"30.3 µM, […]",19.23%
Cc1nnsc1C(=O)N1CCCC(c2nccn2Cc2cscn2)C1 (centres undefined),Percent Effect,"30.3 µM, […]",-3.035%
Cn1cc(CN2C[C@@H]3COC[C@]3(CNC(=O)c3ccco3)C2)cn1.O=C(O)C(F)(F)F,Percent Effect,"30.3 µM, […]",-2.896%
O=C(NC[C@]12COC[C@H]1CN(Cc1cccc(F)c1)C2)c1ccco1,Percent Effect,"30.3 µM, […]",61.24%
Cc1ccsc1CN1C[C@@H]2COC[C@]2(CNC(=O)c2ccco2)C1.O=C(O)C(F)(F)F,Percent Effect,"30.3 µM, […]",31.86%
CNC(=O)NCC(CO)Cc1ccccc1OC(F)(F)F (centres undefined),Percent Effect,"30.3 µM, […]",7.334%
CC(c1cccc(-c2ncc(C#N)c(N)n2)c1)N(C)C (centres undefined),Percent Effect,"30.3 µM, […]",-18.48%
CC(c1cccc(-c2ncccc2F)c1)N(C)C (centres undefined),Percent Effect,"30.3 µM, […]",42.01%
CC(c1cccc(-c2ncccc2C#N)c1)N(C)C (centres undefined),Percent Effect,"30.3 µM, […]",54.7%
Cc1cccc(C(=O)N2C[C@@H]3[C@H](CC(=O)Nc4cccnc4)[C@@H]3C2)n1.O=C(O)C(F)(F)F.O=C(O)C(F)(F)F,Percent Effect,"30.3 µM, […]",3.537%
N#Cc1ccnc(N2CCN(C(=O)c3ccc4c(c3)CCO4)CC2)c1,Percent Effect,"30.3 µM, […]",-46.75%
Cc1ccsc1-c1cccc(-c2ccn(CC3CCNC3)n2)c1 (centres undefined),Percent Effect,"30.3 µM, […]",82.16%
c1cc(-c2cncnc2)cc(-c2ccn(CC3CCNC3)n2)c1 (centres undefined),Percent Effect,"30.3 µM, […]",5.053%
Cc1nccc(-c2cccc(-c3ccn(CC4CCNC4)n3)c2)n1 (centres undefined),Percent Effect,"30.3 µM, […]",-9.02%
Cc1ccc(CN(C)C(=O)NCC(C)(C)CCS(C)(=O)=O)s1,Percent Effect,"30.3 µM, […]",20%
CCCNCc1ccc(OCc2ccc3c(c2)OCCO3)cc1.Cl,Percent Effect,"30.3 µM, […]",67.66%
CCNCc1ccc(OCc2ccc3c(c2)OCCO3)cc1.Cl,Percent Effect,"30.3 µM, […]",21.82%
CNCc1ccc(OCc2ccc3c(c2)OCCO3)cc1.Cl,Percent Effect,"30.3 µM, […]",22.52%
CN1CCC(c2nnc3ccc(C(=O)NC4CCCC4)cn23)C1.O=C(O)C(F)(F)F (centres undefined),Percent Effect,"30.3 µM, […]",23.32%
Fc1ccc2[nH]c(C3CCCN3CCCn3cccn3)nc2c1 (centres undefined),Percent Effect,"30.3 µM, […]",2.015%
Fc1ccc2[nH]c(C3CCCN3CCc3ccccn3)nc2c1 (centres undefined),Percent Effect,"30 µM, 30.03 µM",50.9%
O=C(CN1CCCC1c1nc2cc(F)ccc2[nH]1)NCc1ccccn1 (centres undefined),Percent Effect,"30.3 µM, […]",34.7%
Cc1ccc(C(=O)N2C[C@@H]3COC[C@]3(COc3cccnc3)C2)cn1,Percent Effect,"30 µM, 30.03 µM",15.47%
CC1CN(CC(=O)Nc2ccncc2)CCN1c1nccs1 (centres undefined),Percent Effect,30 µM,51.62%
CC1CN(CC(=O)Nc2cccnc2)CCN1c1nccs1 (centres undefined),Percent Effect,"30 µM, 30.03 µM",19.22%
CC1CN(CC(=O)Nc2nncs2)CCN1c1nccs1 (centres undefined),Percent Effect,"30 µM, 30.03 µM",5.617%
Cc1nc(CN(C)Cc2csc(-c3cccs3)n2)co1,Percent Effect,"30.3 µM, […]",17.38%
CN(Cc1csc(-c2cccs2)n1)Cc1cccnc1N,Percent Effect,"30.3 µM, […]",54.27%
CN(Cc1csc(-c2cccs2)n1)Cc1ncccc1C(=O)O,Percent Effect,"30.3 µM, […]",21.95%
Cc1cc(C)nc(N2CCC(c3cccc(CCC(=O)O)n3)CC2)n1,Percent Effect,"30.3 µM, […]",-9.293%
COc1ccc(CN2CCc3ncnc(C4CCOC4)c3CC2)cc1.O=C(O)C(F)(F)F (centres undefined),Percent Effect,"30 µM, 30.03 µM",20.96%
CCOCc1ccccc1NC(=O)NC1CCN(C2CCCC2)C1 (centres undefined),Percent Effect,"30.3 µM, […]",-2.945%
CN(C)c1ncc(CN2CCOC(C(=O)Nc3ccccc3)C2)cn1 (centres undefined),Percent Effect,"30 µM, 30.03 µM",-7.564%
Cc1cc(C)c(CNC(=O)N2CCCC2c2cccn2C)c(=O)[nH]1 (centres undefined),Percent Effect,"30 µM, 30.03 µM",13.7%
CC(CO)NC(=O)c1ccc2[nH]/c(=N\S(C)(=O)=O)sc2c1 (centres undefined),Percent Effect,"30.3 µM, […]",-35.22%
CSCC[C@@H](CO)NC(=O)c1ccc2nc(NS(C)(=O)=O)sc2c1,Percent Effect,"30.3 µM, […]",-13.25%
C[C@@H](CO)NC(=O)c1ccc2nc(NS(C)(=O)=O)sc2c1,Percent Effect,"30.3 µM, […]",55.63%
CC(C)c1nn(C)c(N(C)C)c1CNC1CCCOc2ccccc21 (centres undefined),Percent Effect,"30.3 µM, […]",11.28%
Cc1c(C(=O)N2CCOCC2)n(C)c2ccc(Cl)cc12.Cl,Percent Effect,"30.3 µM, […]",19.33%
Cc1c(C(=O)N2CCC(N3CCCCC3)CC2)n(C)c2ccc(Cl)cc12,Percent Effect,"30.3 µM, […]",83.29%
Cc1c(C(=O)N2CCN(C)CC2)n(C)c2ccc(Cl)cc12,Percent Effect,"30.3 µM, […]",11.88%
COCc1noc(CCNc2ncnc3c2CCNCC3)n1,Percent Effect,"30.3 µM, […]",2.148%
Nc1cc(N2CCCC(COc3ccc(F)cc3)C2)ncn1 (centres undefined),Percent Effect,"30.3 µM, […]",1.04%
CNC(=O)N1CC[C@@H]2CN(Cc3cccc(OC)c3)S(=O)(=O)[C@@H]2CC1,Percent Effect,"30.3 µM, […]",61.69%
Cc1nc(CNCc2cccc(OC34CCCN(CC3)C4)c2)n[nH]1 (centres undefined),Percent Effect,"30.3 µM, […]",36.42%
CCOC(=O)CNC(=O)c1cc2n(n1)CCCO2,Percent Effect,"30.3 µM, […]",10.49%
COCCNc1nc2c(c(NCC3CCOC3)n1)CCNCC2 (centres undefined),Percent Effect,"30.3 µM, […]",32.27%
